Test results as given in PubChem BioAssay AID1240 (Sanford-Burnham Center for Chemical Genomics, 2008).
The campaign covered roughly 50,000 compounds. About 800 (1.6%) showed an effect of 50% or more. For the sample, strong results were picked, then their nearest neighbours and some compounds at random.

Biological target: Bcl-2-like protein 10 (Homo sapiens) (UniProt Q9HD36)
Test: Phenotype converters, Bcl-B/TR3 peptide binding displacement, primary biochemical FP (AID 1240);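 note: 0% = Bcl-B with tracer peptide and DMSO and 100% = tracer peptide lacking Bcl-B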
Conditions: GST-Bcl-B / FITC-TR3 peptide fluorescence polarization; stronger effect = higher value; compound at 3.75 mg/L

Chain of Bcl-2-like protein 10 (Homo sapiens) (Q9HD36 whole entry, looked up): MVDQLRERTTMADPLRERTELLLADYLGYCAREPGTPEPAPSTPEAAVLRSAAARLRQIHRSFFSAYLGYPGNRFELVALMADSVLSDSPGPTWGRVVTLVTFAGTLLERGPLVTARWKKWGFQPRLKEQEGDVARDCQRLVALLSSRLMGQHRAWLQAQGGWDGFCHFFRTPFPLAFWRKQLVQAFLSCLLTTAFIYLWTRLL

| SMILES | displacement [%] |
| --- | --- |
| O=c1[nH]c(=S)[nH]c(O)c1C=Nc1ccc(Cl)c(Cl)c1 | -7 |
| Cc1c(NC(=O)CCCN2C(=O)/C(=C/c3ccccc3)SC2=S)c(=O)n(-c2ccccc2)n1C | 1.5 |
| CCOc1ccc(N2C(=O)S/C(=C\c3ccc(OC)cc3)C2=O)cc1 | 13.2 |
| CCN(CC)c1ccc(NC(=O)c2ccc3ccccc3n2)cc1 | 1.3 |
| O=C(COc1ccccc1Cl)Nc1ccc2nn(-c3ccccc3)nc2c1 | 78.4 |
| O=Cc1cn(-c2ccccc2)nc1-c1ccc(Cl)cc1 | 7.5 |
| CC(C)(C)OC(=O)C1C(=O)CC(C)(O)C(C(=O)OC(C)(C)C)C1c1ccccc1 (stereo not given) | -1.3 |
| Cc1cc(Cl)ccc1NC(=O)Cc1ccccc1 | -10 |
| O=C(Nc1cc(Cl)cc(Cl)c1)c1ccc(-c2ccc([N+](=O)[O-])cc2)o1 | 5.1 |
| COc1ccccc1C(=O)N1CCN(Cc2ccccc2[N+](=O)[O-])CC1 | 1.5 |
| COc1ccc(CC(=O)N2CCN(c3cccc(Cl)c3)CC2)cc1OC | 2 |
| Cc1ccc(NS(=O)(=O)c2ccc([N+](=O)[O-])cc2)cc1 | 15.1 |
| CSc1ccccc1NC(=O)CC1Nc2cc(C)c(C)cc2NC1=O (stereo not given) | -41.6 |
| CC(C)CC(NC(=O)c1ccco1)C(=O)O (stereo not given) | 9.5 |
| Cc1ccc(N(CC(=O)O)S(=O)(=O)c2ccc(F)cc2)cc1 | 8.4 |
| O=C1c2cccc3c(N4CCCCC4)ccc(c23)C(=O)N1CCO | 66.1 |
| COc1ccc(Cc2nnc(NC(=O)Nc3ccccc3)s2)cc1 | 11.9 |
| CN(C(=O)c1cccs1)c1ccccc1C(=O)O | -1.3 |
| Cc1[nH]c2ccccc2c1/C=C/c1nc2ccccc2c(=O)n1C | 186 |
| O=C1/C(=C/c2ccc(-c3cc(Cl)ccc3Cl)o2)SC(=S)N1Cc1ccco1 | 14.1 |
| COC(=O)C1=C(C(=O)OC)C2(OC1c1cccc(F)c1)C(=O)c1ccccc1C2=O (stereo not given) | -0.3 |
| Cc1ccc(S(=O)(=O)NCCSCc2ccccc2Cl)cc1[N+](=O)[O-] | -8.5 |
| O=C(NC1CCCCC1)c1ccc([N+](=O)[O-])cc1 | 0.7 |
| N/C(=N\OC(=O)c1cccc(F)c1)c1ccccc1 | -7.1 |
| Cc1cc(C)c(S(=O)(=O)NCC2CCCO2)c(C)c1 (stereo not given) | -8 |
| Cn1c(CNc2ccccc2O)nc2ccccc21 | 0.7 |
| CCN1C(=O)c2cccc3c(NC(=O)c4ccc(S(=O)(=O)N5CCOCC5)cc4)ccc1c23 | 8.7 |

| SMILES | displacement [%] |
| --- | --- |
| COc1ccc(CNC(=O)c2c(-c3c(Cl)cccc3Cl)noc2C)cc1 | 0.9 |
| Cc1ccc(C(=O)O)cc1-n1c(C)ccc1C | 83.2 |
| COc1ccc(-c2cc(C(F)(F)F)n3nc(C(N)=O)c(Cl)c3n2)cc1OC | 33.4 |
| CCc1cc2c(=O)c(-c3nc4ccccc4s3)coc2c(CN2CCOCC2)c1O | 1 |
| CCn1nnnc1-c1ccc(OC)c(S(=O)(=O)Nc2ccc(Br)cc2)c1 | 58.3 |
| C=CCOc1ccc(/C=C2\SC(=S)N(c3ccc(OC)cc3)C2=O)cc1OC | 6.7 |
| Cc1cc(S(=O)(=O)N2CCCC2C(=O)O)c(C)cc1Cl (stereo not given) | -5.8 |
| Cc1csc(-c2cc3ccc(OCc4c(F)c(F)c(F)c(F)c4F)cc3oc2=O)n1 | 6.9 |
| Cc1ccc(OCC(=O)N/N=C\c2ccc(-c3ccc([N+](=O)[O-])cc3)o2)cc1 | 116 |
| Cc1ccc(/C=C2\SC(=Nc3ccc(F)cc3)NC2=O)o1 | 101 |
| COc1ccc(-c2nnc(SCC(=O)Nc3ccc(C)cc3Br)o2)cc1 | 14.5 |
| O=C1C(=Cc2ccc(Oc3ccc([N+](=O)[O-])cn3)cc2)C(=O)c2ccccc21 | 4.6 |
| CCOc1ccccc1NC(=O)C1CN(S(=O)(=O)c2ccccc2)CCN1S(=O)(=O)c1ccccc1 (stereo not given) | 11.2 |
| Cc1c(NC(=O)c2ccc(-c3cccc([N+](=O)[O-])c3)o2)cccc1-c1nc2ccccc2s1 | 3.7 |
| O=C(Nc1ccccc1Cl)c1ccc2ccccc2n1 | 1 |
| CCOC(=O)c1cc2n(c1N(C(C)=O)C(C)=O)-c1ccccc1C2=O | -4.9 |
| COC(=O)C1=C(C)N(c2ccccc2F)C(=O)/C1=C\c1ccc(F)cc1 | 2.3 |
| COc1ccc(C2=CC(c3cccs3)C=C(c3ccc(OC)cc3)O2)cc1 | 162 |
| COC(=O)C1=C(C)N(c2ccccc2F)C(=O)/C1=C\c1sccc1C | 7.8 |
| CN(c1ccccc1C(=O)O)C1SC(=O)N(c2ccccc2)C1=O (stereo not given) | 138 |
| O=C(CN(c1ccc(Br)cc1)S(=O)(=O)c1ccccc1)NC1CC2CCC1C2 (stereo not given) | -0.2 |
| COc1cc([N+](=O)[O-])ccc1-c1ccc(/C=C2\C(=O)NC(=O)N(c3ccc(Cl)cc3)C2=O)o1 | 14 |
| COc1c(Br)cc(Br)cc1/C=c1\sc2nc3ccccc3n2c1=O | 21.9 |
| CC(C)C1=NN2C(=N)/C(=C/c3ccc(-c4ccc([N+](=O)[O-])cc4)o3)C(=O)N=C2S1 | 111 |
| CCOc1ccc(-c2c(C#N)c(N)nc3sc(C#N)c(N)c23)cc1 | -1.4 |
| Cc1nc([N+](=O)[O-])cn1-c1cccc(O)c1 | 3 |
| CNc1c(Cl)c(Cl)c(Cl)c2c1C(=O)c1ccccc1C2=O | 11.2 |

| SMILES | displacement [%] |
| --- | --- |
| O=C(Nc1ccccc1[N+](=O)[O-])c1ccc2ccccc2n1 | 89.3 |
| O=C(O)CCCC(=O)OCc1ccco1 | 31.3 |
| Cc1ccc2oc(-c3cccc(NC(=O)/C=C/c4cccc([N+](=O)[O-])c4)c3C)nc2c1 | -24.7 |
| Cc1c(Cc2ccccc2)sc(NC(=O)c2ccc([N+](=O)[O-])cc2)c1C(N)=O | 65.7 |
| O=C(Nc1cccc2ccccc12)c1ccc(S(=O)(=O)N2CCCCC2)cc1 | -8.9 |
| CCCC1=NN2C(=N)/C(=C/c3ccc(OCc4ccc(F)cc4)c(OCC)c3)C(=O)N=C2S1 | -6.7 |
| COc1ccc(/C=C2/SC(=O)N(CNc3ccc(Br)cc3C)C2=O)c(OC)c1 | 31.7 |
| O=C(c1cccc(F)c1)N1CCN(c2ccc([N+](=O)[O-])cc2)CC1 | 118 |
| Cc1ccccc1NC(=O)c1c(NC(=O)c2ccccc2C)sc2c1CCCCC2 | 13 |
| CCCCCCCNC1CC(=O)N(c2ccc(Br)cc2)C1=O (stereo not given) | 1.7 |
| Cc1[nH]c(=O)c(C(=O)/C=C/c2ccccc2Cl)c2c1CCCC2 | 11 |
| COC(=O)C1=C(C)N(C)C(C)=C(C(=O)OC)C1c1ccc(Br)cc1 | -10.8 |
| Cc1cc(=O)c2c(C)nc(-c3ccccc3)nc2[nH]1 | 31.5 |
| Cc1ccc(OCC(=O)N2CCCc3ccccc32)c(C)c1 | 6 |
| FC(F)(F)c1ccccc1CN1CCN(C2CCCCC2)CC1 | 1.4 |
| O=S(=O)(Nc1ccc(O)cc1)c1cc(Cl)ccc1Cl | -0.2 |
| CC1(C)OC(=O)C(=Cc2ccc(-c3ccc(Cl)cc3Cl)o2)C(=O)O1 | 34.4 |
| O=C1NC(=Nc2ccc(O)cc2)S/C1=C\c1ccc(Cl)cc1 | 0.3 |
| CCOC(=O)c1c(NC(=O)c2ccccc2)sc2c1CCC/C2=N/O | -0.2 |
| Nc1ccc2c(c1)C(=O)c1ccccc1C2=O | 6.9 |
| Cc1cc(C(=O)Nc2cccc(C)c2C)ccc1[N+](=O)[O-] | 15.9 |
| CC1=NN(c2ccc(C(=O)O)cc2)C(=O)/C1=C\c1ccc(O)cc1 | -50.5 |
| O=C(N/N=C/c1ccc(Cl)cc1)c1ccc(O)cc1 | -1.1 |
| O=c1c2c(nc3cc(-c4ccc(Cl)cc4)[nH]n13)CCS2 | 115 |
| COc1ccc(/C=N\N2CCN(c3ccccc3)CC2)cc1 | -0.3 |
| O=C(Nc1ccc(-c2nc3ccccc3s2)cc1)c1cc2ccccc2o1 | -6.9 |
| O=C(NCC1CCCO1)c1ccc(S(=O)(=O)N2CCCCC2)cc1 (stereo not given) | -4.5 |

| SMILES | displacement [%] |
| --- | --- |
| CCC1=NN2C(=N)/C(=C/c3ccc(-c4ccccc4[N+](=O)[O-])o3)C(=O)N=C2S1 | 1.5 |
| COc1ccc(/C=c2\sc3nnc(-c4ccccc4)n3c2=O)c(OC)c1 | 28 |
| COc1ccc(OC)c(NC(=O)CN(c2ccc(Br)cc2)S(C)(=O)=O)c1 | -12.8 |
| O=C1OC(c2ccccc2)=C/C1=C\c1c(Cl)cccc1Cl | -5.8 |
| CCc1cc(C)cc(OCCn2cc(/C=C3/SC(=S)NC3=O)c3ccccc32)c1 | 78.8 |
| O=C1/C(=C\c2ccc3c(c2)OCO3)SC(=S)N1CCc1ccccc1 | -2.3 |
| COc1ccc(C(=O)Nc2ccccc2C(=O)NCCCn2ccnc2)cc1 | 11.9 |
| COC(=O)C1=C(C)N(c2ccc(C)cc2)C(=O)/C1=C\c1ccc2c(c1)OCO2 | 107 |
| CCC(C)NC(=O)C(=O)NCCc1ccccc1 (stereo not given) | 5.5 |
| Cc1cccc(C(=O)NNC2=CC(=O)CC(C)(C)C2)c1O | 37.5 |
| COc1ccc(Br)cc1C1C(C(=O)OCCOC(C)C)=C(C)NC2=C1C(=O)CCC2 (stereo not given) | -2.6 |
| COC(=O)c1ccc(-n2c(C)cc(/C=C3\SC(NC(C)=O)=NC3=O)c2C)cc1 | 114 |
| COc1ccc(/C=c2\sc3n(c2=O)C(c2ccc(OC)cc2)C(C(=O)OC(C)C)=C(C)N=3)cc1 (stereo not given) | 10 |
| O=C(Nc1c(C(=O)N2CCN(Cc3ccccc3)CC2)cnn1-c1ccccc1)c1cccc(F)c1 | 3 |
| CC(C)OP(=O)(OC(C)C)C(Nc1ccc(Br)cc1)c1ccc(O)cc1 (stereo not given) | -13.8 |
| CCOc1cc(/C=C2\SC(=S)NC2=O)ccc1OC(C)=O | 12 |
| Cc1cc(C)nc(NS(=O)(=O)c2ccc(NC(=S)NC(=O)c3ccc(Br)cc3)cc2)n1 | 2.6 |
| O=C1/C(=C\c2ccc(-c3ccc([N+](=O)[O-])cc3Br)o2)Sc2ccccc21 | -17.8 |
| CCN(CC)c1ccc(NC(=O)c2cncc(Br)c2)cc1 | 84.2 |
| Cc1ccc(-c2nc(N/N=C/c3ccccc3)c3ccccc3n2)cc1 | 6.7 |
| CCN1C(=O)c2cccc3c(NC(=O)c4ccc(Oc5ccccc5)cc4)ccc1c23 | -14.2 |
| CC(=O)c1cc(F)c(N2CCN(C(=O)c3cccs3)CC2)cc1C | 80 |
| Cc1ccc(N2C(=O)NC(=O)/C(=C\c3ccc(-c4cccc([N+](=O)[O-])c4)o3)C2=O)cc1 | -5.9 |
| CSc1ccccc1NC(=O)c1ccc([N+](=O)[O-])cc1 | 10.7 |
